Assay results from PubChem BioAssay (NCATS).
A number with no mark means an inactive call. Inconclusive results are not listed. Entries that show only a call come without a potency. Active and inactive are the calls of the source. Calls follow the shape of the dose curve; as a rule, active = well fitted curve in the direction sought with a large enough effect; inconclusive = small, poorly fitted or top-dose-only effect, or another doubt; inactive = no such curve, though single readings can be large; an effect the other way counts as inactive or inconclusive.

Target: Luciferin 4-monooxygenase (Photinus pyralis) (UniProt P08659)
Assay: Primary firefly luciferase (FLuc) qHTS assay for identification of artifact compounds. (AID 1845220); also: nearly all actives have a fitted effect of over 60% in size
Settings: purified firefly luciferase, luminescence, 5 min; series mostly up to 54.1 µM
Method in brief: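 Reaction readout was CCD-imaged luminescence, taken 5 min after adding 10 nM purified firefly enzyme to compound-treated wells holding 10 uM luciferin and ATP in pH 7.6 buffer.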

Row | SMILES | Potency | outcome
1 | CC1(C)CC[C@]2(C(=O)O)CC[C@]3(C)C(=CCC4[C@@]5(C)CC[C@H](O[C@@H]6O[C@H](C(=O)O)[C@@H](O)[C@H](O)[C@H]6O)C(C)(C)C5CC[C@]43C)C2C1 (stereo partly specified) | inactive | –
2 | C[C@@H]1C(=O)O[C@H](C)[C@H]1C[C@@H](O)[C@](C)(O)[C@H]1CC[C@@]2(O)C3=CC(=O)[C@@H]4C[C@@H](O)[C@@H](O)C[C@]4(C)C3CC[C@]12C (stereo partly specified) | inactive | –
3 | O=C(O)CC1CCC(c2ccc(-c3ccc(Nc4ccc(C(F)(F)F)nc4)cn3)cc2)CC1 (stereo unspecified) | inactive | –
4 | CC(=C\C(C)O)/C=C(\C)C(=O)CC1CC(CC(N)=O)CC(=O)O1 (stereo unspecified) | inactive | –
5 | COc1ccc(CCC(=O)O)c(O[C@@H]2O[C@H](CO)[C@@H](O)[C@H](O)[C@H]2O)c1 | inactive | –
6 | C[C@@H]1O[C@@H](O[C@H]2[C@H](OC(=O)[C@]34CCC(C)(C)C[C@H]3C3=CCC5[C@@]6(C)C[C@@H](O)[C@@H](O)[C@@](C)(CO)C6[C@H](O)C[C@@]5(C)[C@]3(C)CC4)OC[C@H](O)[C@@H]2O)[C@H](O)[C@H](O)[C@H]1O[C@@H]1OC[C@@H](O)[C@H](O[C@H]2O[C@H](C)[C@@H](O)[C@H](O)[C@@H]2O)[C@H]1O (stereo partly specified) | – | inactive [at 11.6 µM]

System: not listed separately
Assay: Primary fluorescence-based thiol-reactive (MSTI) qHTS assay for identification of artifact compounds. (AID 1845221); also: nearly all actives have a fitted effect of over 65% in size; also: potency is read from the fitted curve at half-maximal effect;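 as to activity change, negative = thiol reactive: thiol-reactive compounds lower the probe fluorescence signal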
Settings: MSTI thiol-reactivity probe, 1 h; series mostly up to 53.8 µM
Method in brief: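 Probe: MSTI 4 uM, PBS pH 7.4, 2% DMSO. Incubation 1 h, RT, light-protected. Readout fluorescence 525/598 nm.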

Row | SMILES | Potency | activity change, negative = thiol reactive
7 | COC(=O)C(CC1CCCC1)c1ccc(S(C)(=O)=O)cc1 (stereo unspecified) | inactive | –
8 | CC(C)/C=C1/NC(=O)C(C(C)C)n2c1nc1c(O)cccc1c2=O (stereo unspecified) | inactive | –
9 | O=C(O)/C=C/c1ccc(O[C@@H]2O[C@H](CO)[C@@H](O)[C@H](O)[C@H]2O)cc1 | inactive | –
10 | CC1CCCCCCCc2cc(O)cc(O)c2C(=O)O1 (stereo unspecified) | 26.7 µM (active) | –
11 | CSC(=O)OCC1=C[C@@H]2OC(=O)C3=CO[C@@H](O[C@@H]4O[C@H](CO)[C@@H](O)[C@H](O)[C@H]4O)[C@H]1[C@@H]32 | 6.53 µM (active) | –
12 | C=C1C[C@]23C[C@H]1CC[C@H]2[C@]1(C)CC[C@H](O)[C@@](C)(C(=O)O)[C@H]1[C@@H]3C(=O)O | inactive | –
13 | C[C@@H]1O[C@@H](O[C@H]2[C@H](OC(=O)[C@]34CCC(C)(C)C[C@H]3C3=CCC5[C@@]6(C)CC[C@H](O[C@@H]7O[C@H](CO[C@@H]8OC[C@H](O)[C@H](O)[C@H]8O[C@@H]8OC[C@@H](O)[C@H](O)[C@H]8O)[C@@H](O)[C@H](O)[C@H]7O)C(C)(C)C6CC[C@@]5(C)[C@]3(C)C[C@H]4O)O[C@H](CO)[C@@H](O)[C@@H]2O)[C@H](O[C@@H]2O[C@H](CO)[C@@H](O)[C@H](O)[C@H]2O)[C@H](O)[C@H]1O[C@@H]1OC[C@@H](O)[C@H](O[C@@H]2OC[C@@H](O)[C@H](O)[C@H]2O)[C@H]1O (stereo partly specified) | – | 385% [at 6.41 µM]
14 | CC(C)=CCC[C@](C)(O[C@@H]1O[C@H](CO)[C@@H](O)[C@H](O)[C@H]1O)[C@H]1CC[C@]2(C)[C@@H]1[C@H](O)CC1[C@@]3(C)CC[C@H](O)C(C)(C)C3[C@@H](O[C@@H]3O[C@H](CO)[C@@H](O)[C@H](O)[C@H]3O[C@@H]3O[C@@H](C)[C@H](O)[C@@H](O)[C@H]3O)C[C@]12C (stereo partly specified) | – | 209% [at 11.5 µM]
15 | CC(C)(O)/C=C/C(=O)[C@](C)(O)[C@H]1[C@H](O)C[C@@]2(C)[C@@H]3CC=C4[C@@H](C=C(O[C@@H]5O[C@H](CO)[C@@H](O)[C@H](O)[C@H]5O)C(=O)C4(C)C)[C@]3(C)C(=O)C[C@]12C | inactive | –
16 | C[C@H]1CCN2C[C@]34C[C@@]5(C(=O)Nc6c5ccc5c6OC=CC(C)(C)O5)C(C)(C)C3C[C@]12C(=O)N4C (stereo partly specified) | inactive | –
17 | O=C(/C=C/c1ccc(O)c(O)c1)O[C@@H]1[C@@H](O)[C@H](OC2CCCCC2O)O[C@H](CO)[C@H]1O (stereo partly specified) | 2.92 µM (active) | –
18 | COc1cc(/C=C/C(=O)O[C@@H]2O[C@H](CO)[C@@H](O)[C@H](O)[C@H]2O)ccc1O | 4.65 µM (active) | –
19 | CC(=O)/C=C/C1(O)C(C)CC(O[C@@H]2O[C@H](CO)[C@@H](O)[C@H](O)[C@H]2O)CC1(C)C (stereo partly specified) | 9.22 µM (active) | –
20 | CC(=O)OC1CC2C(C)(C)C(=O)C=CC2(C)C2CC(=O)C3=C(CCC3C3=CC(O)OC3=O)C12C (stereo unspecified) | inactive | –
21 | C=C(CCO)C(=O)OCC1OCC(OC(=O)C(=C)CCO[C@@H]2O[C@H](COC(=O)C(=C)CCO[C@@H]3O[C@H](CO)[C@@H](O)[C@H](O)[C@H]3O)[C@@H](O)[C@H](O)[C@H]2O)C(O)C1O (stereo partly specified) | inactive | –
